D1 antag – antagonists of human D1 dopamine receptor. P21728. hit rate 3.2% among 360,000. activity change, negative = inhibition, % at 10 µM. HEK293 TREx D1 cells, calcium flux, dopamine EC80; active compounds read low; in the data active = activity change below about -30%
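Antagonism measured as reduced calcium response to an EC80 dopamine addition following 180 s compound pre-read; cells were inducible HEK293 Trex D1 plated overnight at 30 C, read kinetically at 1 cycle/sec.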
D1 PAM – enhances dopamine response at the human D1 receptor; hit rate 0.036% among 360,000; P21728; potentiation, % at 10 µM; HEK293 TREx D1 cells, calcium flux, dopamine EC20 potentiation; in the data active = potentiation above about 30%
DRD3 antagonist – blocks the human D3 dopamine receptor. P35462. D3R cells, DiscoveRx beta-arrestin luminescence, antagonist mode; active compounds read low. max response, negative = inhibition, %. hit rate 2.5% among 360,000. AID 652054; in the data active = max response below about -50%
Target sequence (P35462 whole entry, looked up): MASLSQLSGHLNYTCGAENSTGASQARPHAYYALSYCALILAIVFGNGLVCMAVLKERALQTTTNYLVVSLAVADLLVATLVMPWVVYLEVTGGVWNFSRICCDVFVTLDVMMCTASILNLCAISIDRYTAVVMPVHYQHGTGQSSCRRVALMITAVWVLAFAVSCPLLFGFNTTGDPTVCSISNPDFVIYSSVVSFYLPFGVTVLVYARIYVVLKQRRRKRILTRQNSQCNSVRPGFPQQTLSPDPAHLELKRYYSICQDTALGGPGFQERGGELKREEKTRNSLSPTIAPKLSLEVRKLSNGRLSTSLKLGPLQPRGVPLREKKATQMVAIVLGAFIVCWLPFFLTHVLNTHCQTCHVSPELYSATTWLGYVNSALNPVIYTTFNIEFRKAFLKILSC
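Cells plated overnight at 1500 cells/well, then exposed to library compounds with dopamine controls for 90 minutes at 37 degrees C. DiscoveRx reagent added for 30–60 minutes at room temperature; luminescence read, quantitative HTS format.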
D3 ag – activates the human D3 dopamine receptor; P35462; D3R DiscoveRx beta-arrestin cells, luminescence, 90 min; max activation, %; hit rate 0.58% among 410,000; AID 652048; in the data active = max activation above about 30%
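Agonist mode: compounds and dopamine controls were applied to plated cells for 90 min at 37 degrees C after an overnight attachment at 1500 cells/well. Luminescent read-out followed 30 - 60 minutes at room temperature with DiscoveRx detection reagent.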
D1 agonist – agonists of human D1 dopamine receptor; P21728; HEK293 T-REx D1 cells, calcium flux, agonist mode; activation, % at 2 µM; hit rate 1% among 360,000; AID 504660; in the data active = activation above about 30%
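Agonism was scored from calcium flux recorded over 180 s (1 read/s) after pintool compound addition, following a 10-cycle baseline. Cells were inducible force-coupled HEK293 TREx D1, plated overnight at 30 C and loaded with no-wash calcium dye.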
Numbers stand for hits; . = inactive; ? = inconclusive; / = no result shown. An excerpt weighted towards active compounds, which were near 6% of everything screened.

SMILES	D1 antag	D1 PAM	DRD3 antagonist	D3 ag	D1 agonist
COC(=O)c1cc(=O)n(Cc2ccco2)c(=Nc2ccc(F)cc2)s1	-35	.	.	.	.
Clc1cccc(OCCCN2CCCC2)c1Cl	.	.	-99	.	.
O=[N+]([O-])c1ccc2ncnc(N3CCN(Cc4ccc5c(c4)OCO5)CC3)c2c1	.	.	.	43.0	.
C=CCn1c(=S)[nH]c2cc(C(=O)NCCc3ccc(S(N)(=O)=O)cc3)ccc2c1=O	.	.	.	.	.
CCc1cccc(C)c1NC(=O)c1cccnc1	-31.6	.	.	.	.
COc1ccc(CC(=O)N2CCc3cc(OC)c(OC)cc3C2COc2ccc(F)cc2)cc1 (configuration not stated)	.	.	/	.	.
COc1cccc(Nc2ncnc3ccccc23)c1	/	.	.	.	.
Cc1ccccc1C(=O)NC1CCCN(Cc2ccccc2F)C1 (configuration not stated)	.	.	.	.	.
CCNC(=O)c1ccc(NS(=O)(=O)c2ccc3[nH]c(=O)[nH]c3c2)cc1	-40.6	.	.	.	.
COc1cc(NC(=O)c2cc3cccc(OC)c3o2)cc(C(=O)Nc2cccc(C(F)(F)F)c2)c1	.	.	.	46	.
O=C(CN1C(=O)COc2ccc(S(=O)(=O)N3CCOCC3)cc21)N1CCN(c2ccccc2F)CC1	.	.	/	.	.
COC(=O)c1cn[nH]c1N	-30	.	.	.	.
COc1ccc(N2CCN(C3CCN(S(=O)(=O)c4ccc(F)cc4)CC3)CC2)cc1	.	.	.	.	.
COc1ccc(/C=C/C(=O)Nc2nc3n(n2)C(c2ccccc2)C=C(c2ccc(Cl)cc2)N3)cc1 (configuration not stated)	.	.	/	.	.
COc1cccc(OCc2cc(C(=O)N(C)C3CCOCC3)no2)c1	-56	.	.	.	.
Cc1nc(-c2ccccc2)sc1CCNC(=O)C(=O)Nc1ccc2c(c1)OCCO2	-45	.	/	.	.
COc1ccc(NC(=O)C2CCN(c3cc(C)nc4c(-c5ccc(Cl)cc5)c(C)nn34)CC2)cc1	.	.	/	.	.
CCc1ccccc1NC(=O)Nc1ccc2snnc2c1	.	.	/	.	33
CN(CC(=O)Nc1ccc(F)cc1)C(=O)c1cccc(S(=O)(=O)N2CCN(c3ccc(F)cc3)CC2)c1	-39.0	.	.	.	.
CN(Cc1ccccc1)C(=O)c1[nH]cnc1C(=O)NCc1ccc(CNC(=O)OC(C)(C)C)cc1	/	.	.	70	.
O=C(Nc1ccc(SC(F)F)cc1)c1ccc(F)cc1	-36.6	.	.	.	.
Cc1csc(=N)n1CC(=O)N1CCc2ccccc21	-32	.	-86	.	.
CCCC[C@@H]1CNCCN1CCc1cccc2ccccc12	.	.	-53	.	.
CC(=O)Nc1ccc(OCC(O)Cn2c3ccccc3c3ccccc32)c(C)c1 (configuration not stated)	.	.	.	31	.
Cc1ccc(-c2nn(-c3cc(Cl)ccc3[N+](=O)[O-])c(=O)c3ccccc23)cc1C	-49	.	.	.	.
SMILES	D1 antag	D1 PAM	DRD3 antagonist	D3 ag	D1 agonist
O=C(Nc1ccc([N+](=O)[O-])cc1)Nc1ccc2c(c1)OCCO2	-41	.	?	.	39
CC(C)c1ccc(NC(=O)Cn2c(=O)oc3cc(S(=O)(=O)N4CCCC4)ccc32)cc1	-36	.	/	.	.
CCOc1ccc(C(=O)Nc2ccc(N3CCN(C)CC3)cc2)cc1	.	.	.	.	.
O=C(CSc1nnc2scc(-c3ccc(Cl)cc3)n12)Nc1ccccc1F	.	.	/	.	.
COc1cc(OC)c(/C=C2\SC(=O)N(CC(=O)Nc3ccccc3F)C2=O)c(OC)c1	.	.	.	.	.
Cc1ccc(NC(=O)CSc2nc(=O)cc(N)n2-c2ccccc2)cc1	.	.	.	.	.
Cn1c(=O)cc(SCC(=O)N2CCN(c3ccccc3F)CC2)c2ccc(Cl)cc21	.	.	/	.	.
Cc1ccc(NS(=O)(=O)c2c(C)nc3sc(C)c(C)n3c2=O)cc1F	.	.	/	.	.
Cc1cn2c(=O)cc(COC(=O)c3ccc(NC(=O)C(C)Oc4ccccc4)cc3)nc2s1 (configuration not stated)	.	.	/	.	.
CO/N=C/C=C1/N(C)c2ccccc2C1(C)C	.	.	.	.	.
O=C(NCc1cc(Cl)cc(Cl)c1)c1ccc2sc([C@@H]3O[C@H](CO)[C@H](O)[C@H](O)[C@H]3O)nc2c1	/	/	.	.	/
COc1ccc(-c2sc(Nc3ccccc3)n[n+]2-c2ccccc2)cc1Br	-31	.	.	.	.
CCOc1ccc(N(Cc2ccccc2)C(=O)c2nc(SC)ncc2Cl)cc1	.	.	/	.	.
COc1ccc(NC(=O)c2ccc(COc3ccccc3Br)o2)c(OC)c1	/	/	.	.	/

Assay outcomes: PubChem, National Center for Advancing Translational Sciences (NCATS)
